A488 autofl – compound fluoresces in the A488 spectral region | compound autofluorescence, A488 spectral region, dye equivalency; Compound Type: qHTS ECL - MLSMR | max dye equivalency, M | hit rate 0.1% among 59,000 | AID 591
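Spectroscopic profiling in the A488 region: compounds in pH 8.0 Tris (100 mM), 15 min RT, CCD imaging with 480 nm excitation and 540 nm emission; responses normalized against A488 dye standards.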
A647 autofl – compound autofluorescence in A647 spectral region. AID 592. 59,000 tested, under 10 active. max dye-equivalent concentration, M. Compound fluorescence, A647 channel (570/671 nm), Tris buffer;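 further: values scaled relative to a standard on each plate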
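Compounds pinned into 100 mM Tris pH 8.0, 15 min at room temperature, then read with 570 nm excitation/671 nm emission filters. Fluorescence normalized to an on-plate six-point Alexa 647 standard curve, giving dye-equivalent concentration per compound concentration.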
Fluorescein autfl – compound fluoresces in the fluorescein spectral region. Compound autofluorescence, 480/540 nm, fluorescein-equivalent; active compounds read high. max fluorescein-equivalent concentration, M. hit rate 0.91% among 59,000. AID 593; in the data active means max fluorescein-equivalent concentration above about 10 nM; inconclusive means between about 1.1 nM and that limit
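Fluorescein stocks ranging 3 mM down to 300 nM, plus DMSO blanks, were pinned alongside compounds to build a per-plate standard curve. Buffer: 100 mM Tris, pH 8.0. Incubation 15 min, room temperature; filters 480/540 nm.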
Resorufin autofl – resorufin region autofluorescence; Compound fluorescence, resorufin region 547/598 nm, buffer; active compounds read high; max dye-equivalent concentration, M; hit rate 0.04% among 59,000
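Tris 100 mM pH 8.0; compound added, 15 min RT; CCD imager read, ex 547 nm/em 598 nm; signal normalized to resorufin standard curve (six concentrations per plate) as dye-equivalent concentration.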
Texas Red fluor – compound fluoresces in the Texas Red spectral region; Compound fluorescence, Texas Red channel, 547/618 nm; active compounds read high; max dye-equivalent concentration, M; hit rate 0.06% among 59,000; in the data active means max dye-equivalent concentration above about 10 nM; inconclusive means between about 1.1 nM and that limit
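Pin-transferred compounds and Texas Red standards go into 100 mM Tris buffer, pH 8.0. After 15 min at room temperature, plates are imaged with 547/618 nm filters. Each value is a dye-equivalent concentration derived from the per-plate dye curve.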
Rhodamine autofl – compound autofluorescence in rhodamine spectral region | Rhodamine-region fluorescence, 547/598 nm, Tris buffer; active compounds read high | max dye-equivalent concentration, M | hit rate 0.05% among 59,000; in the data active means max dye-equivalent concentration above about 11 nM; inconclusive means between about 1.1 nM and that limit
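Compounds in 100 mM Tris buffer, pH 8.0, were incubated 15 min at room temperature, then read at 547 nm excitation and 598 nm emission. Fluorescence was normalized against a per-plate six-point rhodamine standard curve as dye-equivalent concentration.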
* hit, by the source's call; i = inactive; ? = inconclusive. In the library only some 0.96% were active in any assay of this set; here they are far more common. Unless noted, how the calls were made is not given here.

SMILES	A488 autofl	A647 autofl	Fluorescein autfl	Resorufin autofl	Texas Red fluor	Rhodamine autofl
COc1cccc(OC)c1OCCNC[C@@H]1CSc2ccccc2O1	i	1.23e-08	i	i	i	i
CN(C)CCCO[C@H]1[C@H]([C@H](O)CO)O[C@H]2OC(C)(C)O[C@@H]21	i	1.21e-08	?	i	i	i
C/C(=N\NC(=O)c1ccncc1)c1ccc2ccccc2c1O	?	1.09e-08	3.52e-08M*	i	i	i
N#CC(C(=O)NC1CCCCC1)c1nc2ccccc2nc1N1CCCCC1 (stereo not drawn)	i	2.15e-08	?	i	i	i
O=C(O)C1Sc2[nH]c(=O)sc2C2c3cc(Cl)ccc3OC(=O)C12 (stereo not drawn)	i	1.71e-08	i	i	i	i
CC(C)C1Cc2c(C#N)c(N)sc(=S)c2CO1 (stereo not drawn)	i	3.9e-09	1.28e-08M*	i	i	i
CC(C)(C)c1ccc(S(=O)(=O)/C=C\C#N)cc1	i	4.5e-09	i	i	?	i
CCN1C(=S)SC(=O)C1=C1C=C(C)N(Cc2ccco2)C(C)=C1	i	4.7e-09	?	i	?	i
Nc1cc(-c2ccncc2)c[nH]c1=O	i	5.08e-08	1.08e-08M*	i	i	i
C=C1CC[C@@H](O)C/C1=C/C=C1\CCC[C@]2(C)[C@@H]1CC[C@H]2[C@@H](C)/C=C\[C@@H](C)C(C)C	i	1e-09	i	i	i	i
COCCn1c(=O)c(-c2cccs2)nc2cnc(Nc3ccccc3)nc21	i	2.57e-08	2.69e-08M*	i	i	i
CC[C@@]1(O)C(=O)OCc2c1cc1n(c2=O)Cc2cc3c(CN(C)C)c(O)ccc3nc2-1	2.05e-08M*	4.7e-09	4.27e-07M*	i	?	i
CCOC(=O)CSC1=NC(=O)CS1	i	1e-09	2e-08M*	i	i	i
CN1CCC(OC(=O)COc2ccc(C(C)(C)C)cc2)CC1	?	1e-09	2.99e-08M*	i	i	i
OC[C@@H]1O[C@H](O)[C@@H](Cl)[C@H](O)[C@@H]1O	i	8.7e-09	i	i	?	i
CCOC(=O)SC1=N/C(=C\c2ccc(N(C)C)cc2)C(=O)S1	i	1e-09	1.01e-08M*	i	i	i
CC(=O)NCCN=C(C)c1sc2ccccc2c1O	i	3.65e-08	?	i	?	i
O=C(NCc1ccco1)c1cccnc1-c1nc2ccccc2s1	?	2.2e-08	3.5e-08M*	i	i	i
c1cncc(-c2cncnc2NC2CCNCC2)c1	i	3.74e-08	1.41e-08M*	i	i	i
Cc1cc2c(c(=O)o1)C1(C(=O)N(CC(=O)O)c3ccccc31)C(C#N)=C(N)O2 (stereo not drawn)	i	1.16e-08	1.28e-08M*	i	i	i
N#CC(C(=O)NC1CC1)c1nc2ccccc2nc1N1CCN(C/C=C/c2ccccc2)CC1 (stereo not drawn)	?	1e-09	1.29e-07M*	i	i	i
C[C@@H]1O[C@@H](n2cc(F)c(=O)[nH]c2=O)[C@H](O)[C@@H]1O	i	2.25e-08	?	i	i	i
COc1ccc2c(c1)[n+]([O-])c(/C(C)=N/NC(N)=S)c(C)[n+]2[O-]	i	1e-09	?	i	?	i
N#CC1=C(N)SC(N)=C(C#N)C1CCc1ccccc1	i	1.18e-08	1.21e-08M*	i	i	i
Cc1cc(C)c(/C=C2/C(=O)Nc3ccccc32)[nH]1	i	6.61e-08	2.31e-08M*	i	i	?
CN1CCN(c2ccc3nc(-c4ccc5nc(-c6ccc(O)cc6)[nH]c5c4)[nH]c3c2)CC1	i	1e-09	i	i	i	i
COc1ccc(C2C(C(C)=O)=C(C)N=c3s/c(=C/c4ccc5c(c4)OCO5)c(=O)n32)cc1 (stereo not drawn)	i	1.5e-09	1.21e-08M*	i	i	i

Source: PubChem (National Center for Advancing Translational Sciences (NCATS))
